AmpC inh detg – qHTS Inhibitors of AmpC Beta-Lactamase (assay with detergent). AID 485294, 2010. P00811. AmpC hydrolysis of nitrocefin, absorbance 480 nm, 0.01% Triton. Potency, µM (doses to about 114 µM), most hits filed as inhibitors. actives 0.041% (n = 370,000); further: nearly all actives have a fitted effect of over 25% in size
Target sequence (P00811 whole entry, looked up): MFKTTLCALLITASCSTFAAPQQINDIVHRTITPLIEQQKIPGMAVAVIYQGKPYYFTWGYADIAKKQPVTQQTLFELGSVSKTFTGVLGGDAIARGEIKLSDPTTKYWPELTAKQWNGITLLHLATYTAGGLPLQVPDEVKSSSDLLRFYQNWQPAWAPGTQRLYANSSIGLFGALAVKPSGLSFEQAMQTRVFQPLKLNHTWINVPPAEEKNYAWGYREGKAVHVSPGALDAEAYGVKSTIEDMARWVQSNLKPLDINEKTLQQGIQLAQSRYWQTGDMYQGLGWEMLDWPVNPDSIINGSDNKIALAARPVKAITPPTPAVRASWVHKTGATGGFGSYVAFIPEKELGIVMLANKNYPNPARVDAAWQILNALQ
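AmpC (5.3 nM in the dispensed reagent) in 20 mM phosphate pH 7.0 with 0.01% (detergent screen) or 0.0001% Triton X-100 was preincubated with compounds for 15 min at room temperature. Nitrocefin was then added from an 800 uM solution, and hydrolysis was followed at 480 nm.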
AmpC no deterg – qHTS Inhibitors of AmpC Beta-Lactamase (assay without detergent). AmpC nitrocefin hydrolysis, absorbance 480 nm, 0.0001% Triton. actives 0.52% (n = 330,000). P00811. Potency, µM (doses to about 57.1 µM), usual class: inhibitors; further: nearly all actives have a fitted effect of over 20% in size
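AmpC (5.3 nM in the dispensed reagent) in 20 mM phosphate pH 7.0 with 0.01% (detergent screen) or 0.0001% Triton X-100 was preincubated with compounds for 15 min at room temperature. Nitrocefin was then added from an 800 uM solution, and hydrolysis was followed at 480 nm.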
Shiga toxin inh – A qHTS for Small Molecule Inhibitors of Shiga Toxin | Vero cells, Shiga toxin protein synthesis inhibition reporter | inhibition, % at 38.7 µM | actives 9.2% (n = 290,000); in the data active means inhibition mostly above about 28%, no sharp cut-off; inactive means mostly below about 43%
Cycloheximide cs – Cycloheximide Counterscreen for Small Molecule Inhibitors of Shiga Toxin | max response, % | cell reporter, cycloheximide protein synthesis inhibition counterscreen | actives 12% (n = 300,000) | AID 2314, 2010; in the data active means max response mostly above about 13%, no sharp cut-off; inactive means mostly below about 14%; further: read at 38.3 µM for the half of the compounds with a filed dose
NS1 inh – qHTS Assay for Inhibitors of Influenza NS1 Protein Function; actives 0.4% (n = 270,000); Potency, µM (titrated, usually from 46.1 µM); calls by dose curve; further: actives are rising curves; nearly all actives have a fitted effect of over 50% in size
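Compounds were scored for reversing the slow growth caused by influenza A NS1 in S. cerevisiae, measured by optical density at 600 nm. Assay medium contained 2% galactose at pH 6.0; NS1-free yeast of the same strain were the positive control.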
Each line names hits and unclear results; the compound was inactive in the other large screens. Many of the other results were omitted from the sample, so hits are more common in it than they were. Unless noted, the call rests on the fitted dose curve; in most records, active means well fitted curve in the direction sought with a large enough effect; inconclusive means small, poorly fitted or top-dose-only effect, or another doubt; inactive means no such curve, though single readings can be large; an effect the other way counts as inactive or inconclusive.

CSc1ccccc1NC(=O)c1cc(C)on1	none
CN(Cc1nccn1C)C(=O)CCc1nnc(CCC2CCCCC2)o1	none
COc1ccc(OC)c(/C=C/c2ccc3cccc(O)c3n2)c1	Shiga toxin inh 89.2, Cycloheximide cs 58.5
COCCn1c(C)cc(C(=O)CSc2cc(C)c3ccc(OC)cc3n2)c1C	Cycloheximide cs 18
O=C(COc1cc2oc(=O)c3c(c2cc1Cl)CCC3)Nc1ccccn1	none
CC1=CC(=O)C2=C(C)CC[C@H]3[C@H](C)C(=O)O[C@@H]3C12 (some centres not stated)	none (no result: AmpC inh detg, AmpC no deterg, NS1 inh)
COc1ccccc1NC(=O)c1nn(-c2ccccc2)ccc1=O	AmpC no deterg 0.141µM
O=C1C(NS(=O)(=O)c2ccc(Br)cc2)=C(N2CCCCC2)C(=O)c2ccccc21	none
Cc1cccc(C)c1NC(=O)c1cc(S(=O)(=O)N2CCc3ccccc3C2)ccc1F	none (no result: AmpC no deterg, Shiga toxin inh, Cycloheximide cs, NS1 inh)
CCC(=O)N1CCN(c2nc(-c3ccc(Cl)cc3)cs2)CC1	Shiga toxin inh 63, Cycloheximide cs 35
COC(=O)c1cccc(NC(=O)c2ccco2)c1	none
CN=C(NC1CCCCC1)c1ccc([N+](=O)[O-])cc1	NS1 inh inconclusive
O=C(CCc1ccccc1)N1CCCC1	none
C/C(=N\N1CCCCC1)c1ccccc1O	none
Cc1ccc(-c2csc(NC(=O)c3ccc(F)cc3)c2C(=O)O)cc1	Shiga toxin inh 94, Cycloheximide cs 40
CCN1C(=O)/C(=C/N2CCc3ccccc32)SC1=S	Shiga toxin inh 69, Cycloheximide cs 16
Cc1ccc(C(=O)NC(=S)Nc2cccc(NC(=O)c3ccccc3)c2)cc1[N+](=O)[O-]	NS1 inh inconclusive
COc1ccc(-c2noc(CNS(=O)(=O)c3ccccc3)n2)cc1	Cycloheximide cs 17
O=C(Nc1ccccc1Cl)c1ccccc1	Shiga toxin inh 148, Cycloheximide cs 30 (no result: NS1 inh)
CC1CCN(C(=O)CSc2nnc3c(n2)[nH]c2ccccc23)CC1	none
CCc1ccccc1NC(=O)N1CCN(Cc2nc3ccc(C)cc3o2)CC1	none (no result: AmpC no deterg, Shiga toxin inh, Cycloheximide cs, NS1 inh)
c1ccc(Cc2nc3ccccc3o2)cc1	AmpC inh detg inconclusive
COC(=O)CNC(=O)COC(=O)/C=C/c1cccs1	none
O=C(NC1CCCCCC1)C(=S)NCc1ccccc1	Shiga toxin inh 61.9, Cycloheximide cs 39.5
O=C(NNC(=O)c1cc(-c2ccccc2)nc2ccccc12)Nc1cccc(Cl)c1	none
CCc1ccccc1NC(=O)Nc1nnc(N2CCCC2)s1	none (no result: AmpC no deterg, Shiga toxin inh, Cycloheximide cs, NS1 inh)
Cc1ccc(C(=O)NNc2c3ccccc3nc3ccccc23)cc1	Shiga toxin inh 85, Cycloheximide cs 41
CCOC(=O)C1CCN(c2nc3c(S(=O)(=O)c4ccccc4)nnn3c3ccsc23)CC1	none (no result: AmpC no deterg, Shiga toxin inh, Cycloheximide cs, NS1 inh)
COc1cc(NC(=O)COc2ccc3c(C)cc(=O)oc3c2C)cc(OC)c1OC	none
CCCC1=NN(c2ccc([N+](=O)[O-])cc2)C(=O)/C1=C\N(C)C	AmpC inh detg inconclusive, Cycloheximide cs 11.2
Cn1ccnc1SCC(=O)c1ccc(O)cc1	Cycloheximide cs 26
O=C(CCNC(=O)c1ccc(Br)cc1)Nc1nc2ccccc2[nH]1	none (no result: Shiga toxin inh, Cycloheximide cs, NS1 inh)
Cc1ccccc1-c1nc(Cc2ccccc2)no1	Shiga toxin inh 69, Cycloheximide cs 51
Cn1ccnc1SCC(=O)c1ccc(Cl)cc1	Shiga toxin inh 118, Cycloheximide cs 37 (no result: NS1 inh)
NS(=O)(=O)c1cccc(NC(=O)c2cncc(Br)c2)c1	none
Cc1sc2c(c1C)CN(CCN1CCOCC1)CN2C(=O)c1ccccc1	Cycloheximide cs 20 (no result: NS1 inh)
CN(C)c1ccc(N2C(=NC(=O)COc3ccccc3)SC3CS(=O)(=O)CC32)cc1 (configuration not stated)	Shiga toxin inh 46, Cycloheximide cs 25
CCCOc1ccccc1C1C(C(=O)Nc2ccccc2)=C(C)Nc2nnnn21 (configuration not stated)	none (no result: AmpC no deterg, Shiga toxin inh, Cycloheximide cs, NS1 inh)
CCOc1c2ccc(C(=O)NCCc3ccc(C)cc3)cc2nn1CC	none
COC(=O)c1[nH]c2ccc(C)cc2c1NC(=O)Nc1ccc(OC)cc1	Cycloheximide cs 19
Fc1ccc(CSc2nncn2NC/C=C/c2ccccc2)cc1	AmpC no deterg 7.1µM
COc1ccc(NC(=O)c2cccc(Oc3ccc([N+](=O)[O-])cc3Cl)c2)cc1	AmpC inh detg inconclusive, AmpC no deterg 2.5µM, NS1 inh inconclusive
Cc1ccc(NC(=S)Nc2cccc(-c3n[nH]c(=S)o3)c2)cc1	Shiga toxin inh 40, Cycloheximide cs 32
CCOCCCNC(=O)/C=C1\Sc2ccccc2N(Cc2ccccc2F)C1=O	AmpC inh detg inconclusive, Shiga toxin inh 130.6, Cycloheximide cs 31.9 (no result: NS1 inh)
Cc1cc(C(=O)N/N=C/c2ccncc2)c(C)o1	none

Assay outcomes: PubChem, National Center for Advancing Translational Sciences (NCATS)
